Measured values taken from ChEMBL document CHEMBL2218924, “A broad activity screen in support of a chemogenomic map for kinase signalling research and drug discovery” (Biochem J, 2013).

Target: Tyrosine-protein kinase ABL2 (Homo sapiens) (UniProt P42684)
Conditions: at 10 µM

Tyrosine-protein kinase ABL2 (Homo sapiens), sequence (P42684 whole entry): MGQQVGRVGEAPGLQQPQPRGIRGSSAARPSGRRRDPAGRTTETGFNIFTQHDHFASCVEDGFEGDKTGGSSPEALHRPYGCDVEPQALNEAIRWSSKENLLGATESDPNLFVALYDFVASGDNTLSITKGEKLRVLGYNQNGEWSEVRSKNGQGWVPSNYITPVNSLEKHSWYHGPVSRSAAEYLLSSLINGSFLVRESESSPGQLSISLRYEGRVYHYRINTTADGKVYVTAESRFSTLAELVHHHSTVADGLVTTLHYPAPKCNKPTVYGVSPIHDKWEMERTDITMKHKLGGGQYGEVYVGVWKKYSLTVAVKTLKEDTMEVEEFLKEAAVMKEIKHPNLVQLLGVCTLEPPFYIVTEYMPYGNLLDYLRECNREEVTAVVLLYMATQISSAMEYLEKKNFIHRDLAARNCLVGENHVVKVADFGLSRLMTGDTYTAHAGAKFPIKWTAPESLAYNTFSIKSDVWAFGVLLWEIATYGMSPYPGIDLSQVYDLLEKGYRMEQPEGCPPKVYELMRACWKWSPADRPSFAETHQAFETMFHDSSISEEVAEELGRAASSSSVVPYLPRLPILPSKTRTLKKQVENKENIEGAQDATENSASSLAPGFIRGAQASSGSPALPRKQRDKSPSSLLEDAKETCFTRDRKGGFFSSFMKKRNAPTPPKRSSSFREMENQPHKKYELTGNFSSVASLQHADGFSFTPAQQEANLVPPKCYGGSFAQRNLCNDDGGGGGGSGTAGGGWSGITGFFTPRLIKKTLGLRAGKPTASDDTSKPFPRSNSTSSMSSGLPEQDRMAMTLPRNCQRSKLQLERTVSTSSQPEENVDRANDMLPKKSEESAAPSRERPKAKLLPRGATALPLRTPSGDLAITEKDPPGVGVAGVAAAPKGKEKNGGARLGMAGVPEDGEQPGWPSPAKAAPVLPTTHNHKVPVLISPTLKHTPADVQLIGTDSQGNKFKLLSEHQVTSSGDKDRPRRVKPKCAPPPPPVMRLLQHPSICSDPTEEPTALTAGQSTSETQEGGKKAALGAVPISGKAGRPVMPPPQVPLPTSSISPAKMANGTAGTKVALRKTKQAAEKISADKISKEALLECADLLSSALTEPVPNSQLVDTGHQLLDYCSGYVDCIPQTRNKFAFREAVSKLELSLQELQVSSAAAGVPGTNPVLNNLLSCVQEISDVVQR

| SMILES | residual activity |
| --- | --- |
| CCN(CC)CCCCN1c2ccccc2Oc2ccc(Cl)cc21 | 122% |
| O=[N+]([O-])c1ccc(-c2nc(-c3ccc(F)cc3)c(-c3ccncc3)[nH]2)cc1 | 46% |
| Cc1ccc(S(=O)(=O)/C=C/C#N)cc1 | 97% |
| COc1cc2ncnc(Nc3ccc(NC(=O)c4ccccc4)cc3)c2cc1OC | 93% |
| Cn1nc2c3c(cccc31)C(=O)c1ccccc1-2 | 86% |
| Cc1nc2cc3nc(-c4cccs4)cnc3cc2n1C | 83% |
| COc1cc2ncnc(N3CCN(C(=O)Nc4ccc(Oc5ccccc5)cc4)CC3)c2cc1OC | 118% |
| CC(C)n1cnc2/c(=N/c3cccc(Cl)c3)nc(NCCO)[nH]c21 | 10% |
| Cc1cc(Nc2nc(-c3ccccc3)nc3ccccc23)n[nH]1 | 3% |
| Cc1cncc2cccc(S(=O)(=O)N3CCCN(C(=O)CN)C[C@H]3C)c12 | 92% |
| Cc1cccc(-c2[nH]c(C(C)(C)C)nc2-c2ccc3c(c2)OCO3)n1 | 97% |
| N#Cc1cnc2cnc(NCc3cccnc3)cc2c1Nc1ccc(F)c(Cl)c1 | 55% |
| COc1ccc(S(=O)(=O)N(CCO)c2ccccc2CN(C)C/C=C/c2ccc(Cl)cc2)cc1 | 87% |
| c1ccc2c(-c3ccncc3)c[nH]c2c1 | 72% |
| c1ccc(-c2n[nH]cc2-c2ccnc3ccccc23)nc1 | 18% |
| O=C(Nc1cccc(Nc2nccc(Nc3cccc(C(F)(F)F)c3)n2)c1)C1CC1 | 44% |
| O=C1Nc2cc(Br)ccc2/C1=C1/Nc2ccccc2/C1=N\O | 2% |
| COc1ccc(OC)c2c(=S)c3ccccc3[nH]c12 | 84% |
| COc1cc2ncc(-c3ccccc3)nc2cc1OC | 84% |
